From PubChem
The sample as a whole holds a higher share of hits than the screen did.
FECH inh = inhibitors of human ferrochelatase, primary screen, biochemical, purified FECH, Ni-mesoporphyrin absorbance; calls only at 10 µM (by protocol); actives 3.3% (n = 20,000); Ferrochelatase, mitochondrial (Homo sapiens), P22830; Ni-mesoporphyrin absorbance 550 nm;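 active = enzyme reaction rate more than 3 SD below the solvent-only control wells on the same plate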;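 also: lower slope than DMSO wells means FECH inhibition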
Target sequence (P22830 whole entry, looked up): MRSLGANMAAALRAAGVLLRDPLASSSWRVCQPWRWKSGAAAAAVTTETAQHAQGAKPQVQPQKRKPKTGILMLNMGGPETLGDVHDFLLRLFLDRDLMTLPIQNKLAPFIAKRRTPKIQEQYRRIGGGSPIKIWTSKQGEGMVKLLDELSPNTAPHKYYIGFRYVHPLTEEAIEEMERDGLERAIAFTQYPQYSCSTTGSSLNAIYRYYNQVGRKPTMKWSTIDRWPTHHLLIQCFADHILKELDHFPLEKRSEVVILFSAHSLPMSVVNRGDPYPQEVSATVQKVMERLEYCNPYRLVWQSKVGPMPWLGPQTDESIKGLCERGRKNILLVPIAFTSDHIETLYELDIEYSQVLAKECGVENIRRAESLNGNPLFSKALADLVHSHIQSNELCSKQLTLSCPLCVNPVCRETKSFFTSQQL
* marks the source's active call; other numbers are inactive results; i = inactive; + = active, no number.

SMILES	FECH inh
COc1ccccc1CNC(=O)c1[nH]cnc1C(=O)NC1CCCCC1	+
Cc1ccc(CN2CCCN(CC(=O)Nc3cccc(Cl)c3)S2(=O)=O)cc1	i
O=S(=O)(NCc1nc2cccnc2n1Cc1ccccc1)c1cccc(Cl)c1	i
Cc1cc(C)cc(Nc2nc(NCCO)nc3c2cnn3-c2ccccc2)c1	i
O=C(CN1CCN(Cc2ccc(F)cc2Cl)S1(=O)=O)Nc1ccc2c(c1)OCO2	i
CC(=O)Nc1cccc(NC(=O)c2nc3ccccc3n(C)c2=O)c1	+
CCc1cc(Sc2ccccc2NC(=O)Cc2ccc(OC)cc2)n2nc(C)nc2n1	+
O=c1[nH]nc(C2CC2)n1Cc1ccc(Cl)cc1Cl	+
CC1CCCCN1S(=O)(=O)c1cc2c(cc1Cl)NC(=O)CO2 (stereo unspecified)	i
Cc1ccc(O)c(CN2CCC(c3ccnc(-c4cccc(O)c4)c3)C2)n1 (stereo unspecified)	i
CCN(Cc1noc(C)n1)C(=O)Cc1c(C)nn(-c2ccccc2)c1C	i
Cc1ccc(N(Cc2nc3nc(C)cc(C)n3n2)C(=O)c2ccco2)cc1	i
CC(=O)Nc1cccc(Nc2cc(-c3ccc(C)cc3)nc(C)n2)c1	i
COc1ccc(N2C(=O)CCS2(=O)=O)cc1S(=O)(=O)Nc1cc(C)ccc1C	i
O=C(NCc1ccccc1)c1nc[nH]c1C(=O)NCc1cccnc1	i
Cc1cccc(NCc2cc(=O)n3[nH]c(-c4ccccc4C)nc3n2)c1	+
O=C(CN1C(=O)c2cccnc2Sc2ccccc21)NCCc1ccco1	i
Cc1cccc(SC2CCN(c3cc(CCN)nc(C)n3)CC2)c1	i
COCCCN1C(=O)c2c(NC(C)=O)c3cc(F)ccc3n2CC1(C)C(=O)NC1CCCCC1 (stereo unspecified)	i
Cc1ccc(CNC(=O)c2nc[nH]c2C(=O)NCc2ccccc2)o1	i
Cc1cccc(CN2CCCN(CC(=O)Nc3ccc(C)c(C)c3)S2(=O)=O)c1	+
CN(C)c1nc(Nc2ccc(Cl)cc2)c2cnn(-c3ccccc3)c2n1	i
CN1CCCC(c2n[nH]c(=O)n2CCc2ccccc2)C1 (stereo unspecified)	i
O=C(NCc1cc(=O)[nH]cn1)c1cccc2ccnn12	i
Cc1oc(-c2ccccc2)nc1CSc1nc(-c2cccnc2)cc(=O)[nH]1	i
SMILES	FECH inh
O=C(c1csc(S(=O)(=O)NCc2ccco2)c1)N1CCCCC1	i
O=c1cc(CN2CCc3ccccc3C2)nc2nc(NCc3ccc(Cl)cc3)[nH]n12	+
O=C(c1nc(N2CCCC2)c2oc3ccccc3c2n1)N1CCc2ccccc21	i
CCc1ccc2c(c1)-c1ccccc1S(=O)(=O)N2CC(=O)Nc1cc(C)ccc1C	+
Cc1cc(C)n2nc(CN(C(=O)c3ccco3)c3ccc(F)cc3)nc2n1	+
CC(C)NC(=O)CN1c2ccc(Br)cc2-c2ccccc2S1(=O)=O	+
Cc1cc(Cl)ccc1NC(=O)CCc1c(C)nn(-c2cc(N3CCCC3)ncn2)c1C	i
Cc1cc(C)n2nc(CN(C(=O)C(C)(C)C)c3ccc(F)cc3)nc2n1	i
O=C(CN1CCN(Cc2ccc(F)cc2Cl)S1(=O)=O)Nc1cccc(F)c1	i
CCOC(=O)c1cc2n(n1)CC(C)(C(=O)NCCC(C)C)N(c1cccc(F)c1)C2=O (stereo unspecified)	i
CCn1c(=O)n(Cc2cccc(OC)c2)c(=O)c2cnc(-c3ccc(OC)cc3)nc21	i
Cc1cc(C(=O)N2C[C@@H](N)C[C@H]2C(=O)NC(C)C)c(-c2ccccc2)o1	i
COc1ccccc1NCc1cc(=O)n2[nH]c(NCc3ccc(F)cc3)nc2n1	i
O=C(CCC(=O)N1CCc2cc(S(=O)(=O)N3CCCc4ccccc43)ccc21)N1CCOCC1	i
CCOc1ccccc1CN(C(=O)c1cc(C)nn1C)C1CC1	i
CCc1cccc(CC)c1NS(=O)(=O)c1cc(N2C(=O)CCS2(=O)=O)ccc1OC	i
Cc1ccc(S(=O)(=O)Nc2nc3n(n2)C(c2ccccc2)C=C(c2ccc(Cl)cc2)N3)cc1 (stereo unspecified)	i
CCc1nc(C)sc1CNC(=O)Cc1c[nH]c(=O)n(C)c1=O	i
CC(C)Cc1ncc2c(n1)CN(C(=O)c1ccno1)C2	i
Cc1cc(NCCCC(=O)NC2CC2)n2nc(-c3cccnc3)nc2n1	i
Cc1ccccc1NCc1cc(=O)n2[nH]c(NCc3ccccc3)nc2n1	+
Cc1nc(C(=O)N2CC[C@@H](c3ccc4ccccc4c3)[C@H](O)C2)c(C)o1	i
Cc1ccc(NC(=O)C2CCN(c3ccc(-c4cccs4)nn3)CC2)c(C)c1	i
COc1ccc(NS(=O)(=O)c2ccc(N)c(S(N)(=O)=O)c2)cc1	+
Cc1ccc(S(=O)(=O)N2CCN(Cc3nc4cccnc4n3-c3ccccc3)CC2)cc1C	i
SMILES	FECH inh
Cc1ccc(NC(=O)CN2C(=O)CN(C)C(=O)c3ccccc32)cc1C	i
CC(C)c1ccc2c(c1)-c1ccccc1S(=O)(=O)N2CC(=O)N1CC(=O)Nc2ccccc21	i
O=C1NCc2ccc(S(=O)(=O)NCc3ccc(F)cc3)cc21	i
Cc1ncnc2c1ncn2-c1ccc(N)nc1	i
CCC(=O)Nc1ccccc1-c1nnc(SCC(=O)Nc2cccc(Cl)c2)[nH]c1=O	i
Cc1nc2ncnn2c(Sc2ccccc2NC(=O)c2ccc(Cl)cc2)c1C	i
CCc1cc(Sc2ccccc2NC(=O)c2cc(OC)cc(OC)c2)n2nc(C)nc2n1	i
O=C(Nc1nc2n(n1)C(c1c(F)cccc1Cl)C=C(c1ccc(Cl)cc1)N2)c1cccnc1 (stereo unspecified)	+
Cc1nc(C(C)C)cc(N2CCCC(OCc3ccccn3)C2)n1 (stereo unspecified)	i
CCCc1cc(Sc2ccc(NC(=O)Nc3cccc(Cl)c3)cc2)n2ncnc2n1	i
COCCn1c(CNC(=O)COc2ccccc2)nc2cccnc21	i
CCNc1ncc(C(=O)N2CCOc3ccc(Cl)cc3C2)cn1	i
COc1cccc(C(=O)N(Cc2nc3nc(C)cc(C)n3n2)c2cccc(C)c2)c1	i
CCc1c(C)nc2ncnn2c1Sc1ccc(NC(=O)NCc2ccccc2)cc1	+
CCCNC(=O)c1nc[nH]c1C(=O)NCC1CCCCC1	i
COc1cc(NC(=O)N2CCC(n3cnc4cccnc43)CC2)cc(OC)c1OC	i
CC(C)n1cnc2nc(CSc3ccccc3NC(=O)c3cccc(F)c3)cc(=O)n21	+
Cc1cc(C)cc(NC(=O)NCCn2c(-c3ccncc3)nc3cccnc32)c1	i
CCCc1c(C)nc2ncnn2c1Sc1ccc(NC(=O)c2ccccc2OC)cc1	i
O=C(O)CC1CNCCN(C(=O)c2cc3c(s2)CCCCC3)C1 (stereo unspecified)	i
O=C(COc1ccccc1)NCc1nc2cccnc2n1Cc1ccc(F)cc1	i
Cc1cnc(NCc2ccc(C(=O)N(C)C)o2)nc1N(C)C	i
O=C(NCCc1nc2c(s1)CCCC2)c1cn(-c2ccccc2)nn1	i
COc1ccc(N2C(=O)CCS2(=O)=O)cc1S(=O)(=O)NCc1ccc(C)cc1	i
